The values below come from ChEMBL document CHEMBL4513216, “Probing the Open Global Health Chemical Diversity Library for Multistage-Active Starting Points for Next-Generation Antimalarials” (ACS Infect Dis, 2020).

The campaign covered roughly 69,000 compounds. About 8,600 (12%) showed an effect of 50% or more. This is one part of a sample in which strong results are shown more often than they occur.

The assay deals with Plasmodium berghei. Briefly: Screen against P. berghei liver stage (PbLuc), transformed with Luciferase, at 10uM. The following applies: tested at 10 uM. The format is functional, HepG2.
As to `CCOc1cc(-c2cc(=O)n3c(n2)CCCCC3)ccc1O`, the INHIBITION is -6.09%.

In the case of `CN(CC(=O)Nc1ccc(Br)cn1)C(=O)C(C)(C)C`, the INHIBITION was found to be -17.6%.

For the molecule `CCOCC(=O)N1CC[C@H]2OCC[C@@]2(COc2ncccc2F)C1`, the INHIBITION worked out at -23.4%.

In the case of `CCn1cnnc1CNC(=O)c1ccc(Cl)cc1F`, the INHIBITION was 36.2%.

As to `O=S(=O)(CC1CCCO1)Nc1cc(Cl)ccc1-n1cccn1` (configuration not stated), the INHIBITION stood at -15.5%.

Turning to `Cc1cc(-c2cnc(NC3CCCCC3)nc2-c2ccco2)on1`, the INHIBITION is recorded as 60.5%.

Turning to `c1cc(C2CC2)n2cnc(C3CN(Cc4nccs4)CCO3)c2c1` (configuration not stated), the INHIBITION is 15.7%.

On to `COCc1noc(-c2cc(Cl)c3c(c2)OCCCO3)n1`, for which the INHIBITION was determined as 19.8%.

`COCCCNC(=O)NCc1ccc(C)cc1`: the INHIBITION came out at 48.8%.

For the molecule `O=C(c1ccncc1)N1CCC(Oc2cccc(C(F)(F)F)c2)CC1`, the INHIBITION amounted to 10.5%.

For the molecule `O=C(COCC(F)(F)C(F)F)N1CCC(c2ncc[nH]2)CC1`, the INHIBITION worked out at 40.6%.

As to `CC(C)CCN1CCc2nc(N3CCOCC3)nc(NC(C)C)c2C1`, the INHIBITION was found to be 70.2%.

Turning to `O=C1CSC(c2ccc(F)c(Cl)c2)c2c(n(C3CCOCC3)[nH]c2=O)N1` (configuration not stated), the INHIBITION came to 72.8%.

Turning to `CC(NC(=O)CCOc1ccc(F)cc1)c1nnc2n1CCCCC2` (configuration not stated), the INHIBITION is 28.8%.

`CN(CC1CCOC1)c1ccc(Br)cn1` (configuration not stated): the INHIBITION was 44.2%.

For `CCN1CCC2(CC1)CC(NC(=O)N(C)C)c1cc(C)ccc12` (configuration not stated), the INHIBITION is listed as 12.2%.

On to `CC(=O)N1CCC(Cc2cnc(C(=O)N3CCCC3)cn2)C1` (configuration not stated), for which the INHIBITION is reported as 7.52%.

In the case of `COCCN1C(=O)c2ccc(C(=O)NCCc3c[nH]cn3)cc2C1=O`, the INHIBITION came out at 68.4%.

In the case of `CCCc1ccc(CN2CCC3(CCC(=O)N(C)CC3)CC2)o1`, the INHIBITION is 21.2%.

For `CC(=O)c1ccc(N2CCC3(CCC(=O)N(C4CC4)C3)CC2)nc1`, the INHIBITION amounted to -25.7%.

Turning to `CC(C)(C)C(=O)NCCCn1cncn1`, the INHIBITION was found to be -21.9%.

Take `CN(C)c1cc(C(=O)Nc2cccnc2N2CCSCC2)ccn1`: the INHIBITION turned out to be 2.97%.

Take `CC(=O)N1N=C(c2ccccc2)OC1C(=O)NCCN(C(C)C)C(C)C` (configuration not stated): the INHIBITION is 30.3%.

Regarding `c1csc(N2CCN(c3ncnc4sccc34)CC2)n1`, the INHIBITION is reported as 38.5%.

With `COc1ccccc1-n1cc(CN2CCN(C)[C@@H]3CS(=O)(=O)C[C@@H]32)cn1`, the INHIBITION came out at 50.1%.

In the case of `Cc1ccc(-n2cc3[nH]c(=O)n(C(C)C)n3c2=O)cc1`, the INHIBITION was found to be 0.266%.

With `CCNc1cc2c(nn1)CCN(C(=O)c1cccc3c1OCCO3)C2`, the INHIBITION stood at 3.81%.

For `Cc1nn(C)cc1CN1CCc2nc(-c3cccnc3)nc(O)c2C1`, the INHIBITION came out at 38.8%.

In the case of `Cc1nnc(CN2CCCC2c2c(C)nn(C)c2Cl)o1` (configuration not stated), the INHIBITION is on record as 16.9%.

Take `COc1cccc(CN2CCCC2c2c(C)nn(C)c2C)c1` (configuration not stated): the INHIBITION is -14.8%.

With `CCn1c(=NC(=O)CSCC(=O)Nc2nccs2)sc2ccccc21`, the INHIBITION was 88.1%.

For `Cn1nc(C2CCNC2)c2c(C(=O)NC3CC3)cc(C3CC3)nc21` (configuration not stated), the INHIBITION stood at 45.8%.

`Cc1ccc(C(NC(=O)Cn2cc(C3CC3)nn2)C2CC2)cc1` (configuration not stated): the INHIBITION is 8.08%.

Regarding `O=C1CCCN1C1CCCN(CCn2cc(Cl)cn2)C1` (configuration not stated), the INHIBITION stood at -63.5%.

For the molecule `Cn1cc(CN2CCCC23CCN(C(=O)c2ccsc2)CC3)cn1`, the INHIBITION came to -16.1%.

`O=C([C@@H]1C[C@@H]2CCN(C3CCOCC3)C[C@H]2O1)N1CCCC1`: the INHIBITION worked out at -9.26%.

For `CC1CCN(C(=O)c2cnn3c(-c4ccco4)ccnc23)CC1`, the INHIBITION worked out at -82.6%.

For the molecule `COCCNC(=O)[C@H]1C[C@@H]2CCN(Cc3ccoc3)C[C@H]2O1`, the INHIBITION was 30.1%.

Consider `C[C@H]1C(=O)NC[C@H]2CN(Cc3cccc(F)c3)C[C@H]21`, for which the INHIBITION is reported as 23.5%.

On to `O=C(CC1CC1)N1CCC2(COCc3cnc(-c4cccnc4)nc32)C1` (configuration not stated), for which the INHIBITION was 42.1%.

On to `O=S(=O)(NCC(c1ccsc1)N1CCCCCC1)c1cccs1` (configuration not stated), for which the INHIBITION is recorded as 60%.

As for `CC(C)(C)S(=O)(=O)CCNC1CSCCc2ccccc21` (configuration not stated), the INHIBITION is reported as -56.6%.

As for `CO[C@@H]1CCN(C(=O)c2ccccn2)[C@H]1Cc1ccccc1`, the INHIBITION is -15.1%.

For `CC(C)(C)Nc1c(C2CCN(C(=O)C3CC3)CC2)nc2ccccn12`, the INHIBITION is on record as 26.355%.

Take `Cc1ccc(C(=O)Nc2ccccc2N2CCCC2)n1C`: the INHIBITION came out at 21.2%.

Turning to `O=C1CNc2ncnc(N3CCN(Cc4cccc(F)c4)CC3)c2N1`, the INHIBITION stood at 55.7%.

Take `Cc1ccc(N2CC3(COCCN(Cc4ccncc4)C3)OCC2=O)s1` (configuration not stated): the INHIBITION is on record as -36%.

As for `Cc1nc(N2CCCC2)ncc1-c1cc(O)nc(N2CCCCC2)n1`, the INHIBITION is 36.6%.

For the molecule `Cc1c(Cl)cccc1NC(=O)c1nc[nH]n1`, the INHIBITION was -1.16%.

`CCCn1cc(NC(=O)Nc2ccc(F)c(C(=O)NC)c2)cn1`: the INHIBITION is on record as 11.3%.

On to `COCCNc1ccccc1CNC(=O)NCc1ccc(C)s1`, for which the INHIBITION worked out at 64.1%.

As for `C[C@@H]1C[C@H]2CN(C(=O)c3ccncn3)C[C@H]2O1`, the INHIBITION is -0.813%.
